Screening data from PubChem.
NPYLR7 ag: activates Aedes aegypti NPYLR7 receptor | HEK293T NPYLR7/Galpha15, GCaMP6s calcium fluorescence | activation, % at 10 µM | 270,000 tested, 0.15% active | AID 1259423; in the data active = activation above about 40%
mcGAS lum: mouse cGAS inhibition by luminescence | Q8C6L5 | recombinant cGAS, Kinase-Glo ATP depletion luminescence | inhibition, % at 12.5 µM | 160,000 tested, 0.15% active
Target sequence (Q8C6L5 whole entry, looked up): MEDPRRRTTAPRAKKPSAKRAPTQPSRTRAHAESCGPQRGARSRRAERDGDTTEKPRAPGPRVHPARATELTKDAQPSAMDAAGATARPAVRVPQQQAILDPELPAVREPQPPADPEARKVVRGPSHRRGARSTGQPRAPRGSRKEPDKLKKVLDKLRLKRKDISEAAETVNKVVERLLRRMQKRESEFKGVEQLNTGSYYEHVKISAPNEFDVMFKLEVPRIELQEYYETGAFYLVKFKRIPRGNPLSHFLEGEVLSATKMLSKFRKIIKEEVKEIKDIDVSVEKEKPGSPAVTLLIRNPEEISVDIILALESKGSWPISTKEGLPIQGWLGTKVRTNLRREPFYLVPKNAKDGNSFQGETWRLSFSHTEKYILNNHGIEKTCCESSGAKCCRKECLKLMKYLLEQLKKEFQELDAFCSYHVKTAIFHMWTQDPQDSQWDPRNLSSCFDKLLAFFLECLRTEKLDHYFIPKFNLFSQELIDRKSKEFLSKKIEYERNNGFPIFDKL
hcGAS inh: blocks human cGAS activity | Q8N884 | recombinant h-cGAS, ATP depletion, Kinase-Glo luminescence | inhibition, % at 12.5 µM | 290,000 tested, 0.081% active | AID 1259398
Of the large screens only hits and unclear results are named; the others gave an inactive call. The list is not random: actives were taken first. Their share in the collection is about 0.28%. Cut-off read from the data, not from the text of the source, unless noted: active = inhibition above about 40%; inactive = the rest.

CC(=O)c1ccc(NC(=O)c2cccc(S(=O)(=O)N3CCCCCC3)c2)cc1	none
O=C1/C(=C/c2cc3cc(Br)ccc3o2)Oc2c1ccc(O)c2CN1CCOCC1	none
CCC(CC)NC(=O)CN1c2cccc3cccc(c23)S1(=O)=O	none (no result: mcGAS lum)
N#CC(C#N)=C1C=C2C=C(N3CCCC3)CCC2CC1 (stereo unspecified)	NPYLR7 ag 90
COc1ccc(CN(CC(C)C)C(=O)c2ccc(Br)cc2)cc1OS(=O)(=O)c1ccc(F)cc1	none
Cc1nn2c(=O)[nH]c(SCC(N)=O)nc2c1-c1ccccc1	hcGAS inh 54.9
COC(=O)C1CCN(C(=O)Cn2cc(C(F)(F)F)cc(Cl)c2=O)CC1	none (no result: mcGAS lum)
COc1ccc2c(c1)OC/C(=C\c1ccc(OC)c(O)c1)C2=O	mcGAS lum 46 (no result: NPYLR7 ag)
O=c1oc2cc(O)ccc2cc1-c1nnc(-c2ccccc2)o1	none
CCOC(=O)c1nc2ccccc2nc1N1CCN(C(=O)N2CCOCC2)CC1	NPYLR7 ag 51.7 (no result: mcGAS lum)
NC(=O)C1CCN(C(=O)CCN(CCc2ccccc2)C(=O)c2cnccn2)CC1	hcGAS inh active (no result: mcGAS lum)
C=CCN1C(=O)C(Cc2ccc(OC)cc2)S/C1=N/N=C\c1cccs1 (stereo unspecified)	NPYLR7 ag 88
S=c1[nH]nc(-c2cccs2)o1	none (no result: mcGAS lum)
COc1ccc(S(=O)(=O)Nc2ccc(Nc3ccc(-n4nc(C)cc4C)nn3)cc2)c(C)c1C	none
O=C(Nc1ccccc1I)c1c2c(nc3ccccc13)CCCC2	none
COc1ccc(/C=C\C(=O)Nc2cc(=O)n(C)c(=O)n2C)cc1OC	none
COC(=O)c1c(C)cc(OC(=O)c2c(C)cc(O)c(C=O)c2O)c(C)c1O	none (no result: NPYLR7 ag)
CC(C)(C)/[N+]([O-])=C/c1ccc(S(=O)(=O)O)cc1S(=O)(=O)O	none (no result: mcGAS lum)
CCCN(CC1CC(c2ccccc2C)=NO1)C(=O)NC(C)C (stereo unspecified)	none
Cc1c(Cc2ccccc2)c(=O)n2c([nH]c3ccccc32)c1C#N	none (no result: mcGAS lum)
Cc1cccc(C(=O)NCCN2C(=O)C(=Cc3ccc4c(c3)OCO4)SC2=S)c1[N+](=O)[O-]	none (no result: mcGAS lum)
CC(C)NC(=O)C(C)N1CCc2onc(-c3ccc(C(F)(F)F)cc3)c2C1 (stereo unspecified)	NPYLR7 ag 135
O=C1c2ccc(O)c(O)c2C(=O)c2c(O)ccc(O)c21	mcGAS lum 79, hcGAS inh 47 (no result: NPYLR7 ag)
O=C1NC(=S)SC1=Cc1cccc(C(F)(F)F)c1	mcGAS lum 82.1
CC1CCC(C(C)C)C(OC(=O)c2ccc([N+](=O)[O-])s2)C1 (stereo unspecified)	none (no result: mcGAS lum)
CC1(C)OC2OC(C(O)c3cc(O)c4c(c3O)C(=O)c3ccccc3C4=O)C(C)(O)C2O1 (stereo unspecified)	NPYLR7 ag 106 (no result: mcGAS lum)
NC(=S)N/N=c1\oc2cc(O)ccc2cc1-c1nc2ccccc2[nH]1	NPYLR7 ag 66.7 (no result: mcGAS lum)
Cc1ccc(CN(CCc2ccccc2)C(=O)CN(CCN2CCCCC2)C(=O)c2ccc(Cl)c(Cl)c2)o1	none
CC(=O)c1cc(CN2CCC(C(=O)Nc3ccc(Oc4ccccc4)nc3)CC2)cs1	none
O=C(C1CC1)N1CCN(S(=O)(=O)c2ccc3c(c2)CCCC3)CC1	none
CCN(Cc1cc(Cl)c2c(c1)OCCCO2)C1CCS(=O)(=O)C1 (stereo unspecified)	none (no result: mcGAS lum)
COC(=O)c1sc(N)c(C(=O)OC)c1Cn1cc(C(F)(F)F)cc(Cl)c1=O	hcGAS inh 54.0
COc1cc(/C=C2\C(=N)N3N=CSC3=NC2=O)ccc1OC(=O)c1cccc(C)c1	none (no result: mcGAS lum)
COc1ccc(-n2ccnc2-c2ccc(C#CC(C)(C)O)cc2)cn1	NPYLR7 ag 57 (no result: mcGAS lum)
CC(C)(C)c1ccc(/C=C2\SC(=S)NC2=O)cc1	none
Cc1ccc(CN(Cc2ccc3c(c2)OCO3)C(=O)CN(CC2CCCO2)C(=O)Nc2ccc(F)cc2F)o1 (stereo unspecified)	none
O=c1c(-c2ccc(O)cc2)coc2cc(O)cc(O)c12	none
O=C1N=c2ccccc2=C1c1sc(=S)n(-c2ccccc2)c1O	none
Nc1nc2nc(C(F)(F)F)[nH]c2c(=O)[nH]1	none (no result: mcGAS lum)
CCc1nnc(NC(=O)c2cc(C)no2)s1	mcGAS lum 46
N#Cc1ccccc1NC(=O)c1n[nH]c([N+](=O)[O-])c1Br	hcGAS inh 44 (no result: mcGAS lum)
O=C(N=Nc1c(O)[nH]c2ccc(Br)cc12)c1ccccc1O	none
Cc1noc(-c2ccncc2)c1C(=O)NCCOC(C)C	none
CN(CCCN1c2ccccc2CCc2ccccc21)S(=O)(=O)c1ccc(F)cc1	none (no result: mcGAS lum)
O=c1ccccn1Cc1nc(-c2cc(Br)cs2)no1	none
NC(=O)N/N=C\c1c[nH]c2ccccc12	none
COCCN(Cc1c(-c2ccccc2)noc1N1CCCCC1)C(=O)C1CCCC1	none
